# Assay results published in the antibiotic and cytotoxicity screens of Wong et al. (2023).
# About 3,300 (8.5%) of roughly 39,000 compounds were called active. Shown is part of a subset that was picked to be rich in actives.
# System: HepG2
# Experiment: cytotoxicity call (relative viability < 0.9)
# Settings: 10 µM
row,SMILES,cytotoxicity call
1,COc1cc2ncnc(Oc3cccc(NC(=O)Nc4cc(C(C)(C)C(F)(F)F)on4)c3)c2cc1OC,inactive
2,Cc1ccc(S(=O)(=O)Nc2ccc3c(c2)C(=O)N([C@H](C)CO)C[C@H](C)[C@@H](CN(C)S(=O)(=O)c2ccc(C)cc2)OCCCC[C@H](C)O3)cc1,inactive
3,C[C@H]1CCCCO[C@H](CN(C)S(=O)(=O)c2ccc(Cl)cc2)[C@@H](C)CN([C@@H](C)CO)C(=O)c2cc(NC(=O)C3CCCCC3)ccc2O1,inactive
4,C[C@@H]1CN([C@H](C)CO)C(=O)Cc2cc(NC(=O)CCC(F)(F)F)ccc2O[C@H]1CN(C)Cc1ccc(Cl)c(Cl)c1,inactive
5,C[C@H](CO)N1C[C@H](C)[C@@H](CN(C)C)OCCCC[C@H](C)Oc2ccc(NC(=O)Nc3ccc(C(F)(F)F)cc3)cc2C1=O,inactive
6,C[C@@H]1CN([C@H](C)CO)C(=O)c2cc(NC(=O)Cc3ccccc3)ccc2O[C@@H](C)CCCCO[C@H]1CN(C)Cc1ccccc1,inactive
7,C[C@H](O)C#Cc1ccc2c(c1)O[C@@H](CN(C)C)[C@H](C)CN([C@@H](C)CO)S2(=O)=O,inactive
8,COc1ccc(S(=O)(=O)N(C)C[C@H]2OCCCC[C@H](C)Oc3ccc(NS(=O)(=O)c4cn(C)cn4)cc3C(=O)N([C@@H](C)CO)C[C@H]2C)cc1,inactive
9,C[C@@H]1CCCCO[C@@H](CN(C)CC2CC2)[C@@H](C)CN([C@H](C)CO)C(=O)c2cc(NC(=O)Nc3ccccc3)ccc2O1,inactive
10,C[C@@H]1CCCCO[C@H](CN(C)C(=O)Cc2ccccc2)[C@@H](C)CN([C@H](C)CO)C(=O)c2cc(NC(=O)Cc3ccccc3)ccc2O1,inactive
11,COc1ccc(S(=O)(=O)Nc2ccc3c(c2)C(=O)N([C@@H](C)CO)C[C@@H](C)[C@H](CN(C)S(=O)(=O)c2ccc(Cl)cc2)OCCCC[C@H](C)O3)cc1,inactive
12,C[C@@H]1CN([C@@H](C)CO)C(=O)c2cccc(NS(=O)(=O)c3ccc(F)cc3)c2O[C@H]1CN(C)CC1CC1,inactive
13,CC(C)(C)C(=O)C[C@@H](Nc1ccccc1)c1ccc(Cl)cc1,inactive
14,Cc1cc(O)c2c(c1)C(=O)c1cccc(O)c1C2=O,inactive
15,C[C@@H]1CN([C@@H](C)CO)C(=O)c2cccc(NS(=O)(=O)c3ccccc3)c2O[C@@H]1CN(C)Cc1ccc(Oc2ccccc2)cc1,inactive
16,C[C@@H]1CN([C@@H](C)CO)C(=O)c2cc(NC(=O)Nc3ccc(C(F)(F)F)cc3)ccc2O[C@@H](C)CCCCO[C@H]1CN(C)Cc1ccc(C(F)(F)F)cc1,active
17,C[C@H](CO)N1C[C@H](C)[C@@H](CN(C)Cc2ccc3c(c2)OCO3)Oc2ncc(C#CCN(C)C)cc2C1=O,inactive
18,C[C@@H]1CCCCO[C@H](CN(C)C(=O)NC2CCCCC2)[C@@H](C)CN([C@H](C)CO)C(=O)c2cc(NC(=O)CCCCCC(=O)Nc3ccccc3N)ccc2O1,inactive
19,C[C@@H]1CCCCO[C@H](CN(C)Cc2ccc(C(F)(F)F)cc2)[C@H](C)CN([C@H](C)CO)C(=O)c2cc(NC(=O)Nc3ccc(C(F)(F)F)cc3)ccc2O1,active
20,Cc1ccc(S(=O)(=O)N2C[C@H](O)COC[C@@H]3O[C@H](CC(=O)N[C@@H]4CCN(Cc5ccccc5)C4)CC[C@H]32)cc1,inactive
21,C[C@@H]1CN([C@H](C)CO)C(=O)Cc2cc(NC(=O)Nc3cccc4ccccc34)ccc2O[C@@H]1CN(C)Cc1ccc(-c2ccccc2)cc1,inactive

row,SMILES,cytotoxicity call
1,O=C1N[C@@H]2[C@@H](O)[C@@H](O)[C@H](O)[C@@H](CO)N2C1=O,inactive
2,COc1ccc2nc3ccc(Cl)cc3c(SCCCN)c2c1,inactive
3,COc1ccccc1C#Cc1ccc2c(c1)O[C@@H](CN(C)Cc1ccncc1)[C@@H](C)CN([C@H](C)CO)S2(=O)=O,inactive
4,O=C(C[C@H]1CC[C@@H]2[C@H](COC[C@H](O)CN2S(=O)(=O)c2ccc(Oc3ccccc3)cc2)O1)NCCN1CCCCC1,inactive
5,Cc1noc(C)c1NC(=O)N(C)C[C@@H]1Oc2ccc(NS(=O)(=O)c3cn(C)cn3)cc2CC(=O)N([C@@H](C)CO)C[C@@H]1C,inactive
6,Nc1nc(=O)c2ncn([C@@H]3O[C@H](CO)[C@@H](O)[C@H]3O)c2[nH]1,inactive
7,NC(=O)Cn1nnc(-c2ccccc2)n1,inactive
8,Cc1cc(OCc2nnc(SC3CCCC3)n2-c2cccnc2)ccc1-c1ccc(S(C)(=O)=O)cc1,active
9,COCCNC(=O)C[C@H]1CC[C@@H]2[C@H](COC[C@H](O)CN2C(=O)Nc2ccccc2OC)O1,active
10,CCNC(=O)c1sc(C)nc1N,active
11,C[C@H]1CN([C@@H](C)CO)C(=O)c2cc(NS(=O)(=O)c3cccs3)ccc2O[C@@H]1CN(C)Cc1ccc(Oc2ccccc2)cc1,inactive
12,C[C@@H]1CN([C@@H](C)CO)C(=O)Cc2cc(NC(=O)CCC(F)(F)F)ccc2O[C@@H]1CN(C)S(=O)(=O)c1cccs1,inactive
13,C[C@@H]1CN([C@H](C)CO)C(=O)c2c(c3ccccc3n2C)-c2ccccc2CO[C@@H]1CN(C)Cc1ccc2c(c1)OCCN2C,active
14,Cc1cc(=O)n2ncnc2n1CC(=O)NN,inactive
15,C[C@H]1CCCCO[C@@H](CN(C)CC2CCCCC2)[C@@H](C)CN([C@@H](C)CO)C(=O)c2cc(NS(=O)(=O)c3ccc(Cl)cc3)ccc2O1,inactive
16,C[C@H]1CN([C@@H](C)CO)C(=O)Cc2cc(NC(=O)Cc3ccccc3)ccc2O[C@@H]1CN(C)Cc1ccc(-c2ccccc2)cc1,inactive
17,C[C@@H]1CCCCO[C@@H](CN(C)CC2CCCCC2)[C@@H](C)CN([C@@H](C)CO)C(=O)c2cc(NC(=O)Nc3ccc4c(c3)OCO4)ccc2O1,active
18,O=C(Cc1ccccn1)NCC[C@@H]1CC[C@@H](NC(=O)CN2CCOCC2)[C@@H](CO)O1,inactive
19,CC(C)NC(=O)Nc1ccc2c(c1)C(=O)N([C@H](C)CO)C[C@H](C)[C@@H](CN(C)C(=O)Nc1cccc3ccccc13)OCCCC[C@H](C)O2,inactive
20,C[C@@H]1CN([C@@H](C)CO)C(=O)c2cc(NC(=O)C3CCCCC3)ccc2O[C@H]1CN(C)Cc1ccc(Cl)c(Cl)c1,inactive
21,O=C1N[C@@H](c2ccccc2)COCc2cn(nn2)CC[C@@H](Cc2ccc(C(F)(F)F)cc2)C(=O)N[C@@H](c2ccccc2)COCc2cn(nn2)CC[C@H]1Cc1ccc(C(F)(F)F)cc1,inactive

row,SMILES,cytotoxicity call
1,Cc1noc(C)c1NC(=O)Nc1ccc2c(c1)C(=O)N([C@H](C)CO)C[C@H](C)[C@H](CN(C)Cc1ccc(C(F)(F)F)cc1)O2,inactive
2,C[C@@H]1[C@@H]([Si](C)(C)F)[C@H](CCO)O[C@@]12C(=O)N(Cc1ccccc1)c1ccc(N(C=O)c3ccccc3)cc12,inactive
3,COc1ccc(NC(=O)N(C)C[C@@H]2Oc3ncc(C#C[C@@H](C)O)cc3C(=O)N([C@@H](C)CO)C[C@@H]2C)cc1,inactive
4,CN1CCN(C(=O)C[C@H]2CC[C@H](NC(=O)Cc3ccccn3)[C@H](CO)O2)CC1,inactive
5,C[C@@H]1CCCCO[C@H](CN(C)CC2CCCCC2)[C@@H](C)CN([C@H](C)CO)C(=O)c2cc(NS(=O)(=O)c3ccc(F)cc3)ccc2O1,inactive
6,Cc1ccc(S(=O)(=O)N(C)C[C@H]2Oc3ccc(NC(=O)Nc4ccc(C(F)(F)F)cc4)cc3C(=O)N([C@@H](C)CO)C[C@@H]2C)cc1,inactive
7,C[C@@H]1CN([C@H](C)CO)C(=O)c2cc(NC(=O)Nc3cccc4ccccc34)ccc2O[C@@H]1CN(C)Cc1ccccc1,active
8,Cc1cc(C)nc(C#N)n1,inactive
9,COC(=O)C1=C(C)NC(C)=C(C(=O)OCCCN2CCC(c3ccccc3)(c3ccccc3)CC2)[C@H]1c1cccc([N+](=O)[O-])c1,active
10,C[C@H]1CN([C@@H](C)CO)C(=O)c2cc(NS(=O)(=O)c3cn(C)cn3)ccc2O[C@@H]1CN(C)S(=O)(=O)c1ccc(F)cc1,inactive
11,C[C@@H]1CN([C@@H](C)CO)C(=O)Cc2cc(NC(=O)Cn3cnnn3)ccc2O[C@H]1CN(C)C(=O)Nc1ccccc1,inactive
12,CCCCOc1cc(C(=O)OCCN(CC)CC)ccc1N.Cl,inactive
13,O=C1c2c(O)ccc(O)c2C(=O)c2c(NCCNCCO)ccc(NCCNCCO)c21,active
14,Cc1noc(C)c1S(=O)(=O)Nc1ccc2c(c1)C(=O)N([C@H](C)CO)C[C@@H](C)[C@H](CN(C)S(=O)(=O)c1ccccc1)O2,inactive
15,C[C@@H]1CN([C@H](C)CO)C(=O)c2cc(NC(=O)Nc3ccccc3)ccc2O[C@@H](C)CCCCO[C@@H]1CN(C)C(=O)NC1CCCCC1,inactive
16,C[C@@H]1CCCCO[C@@H](CN(C)C(=O)c2ccncc2)[C@H](C)CN([C@@H](C)CO)C(=O)c2cc(NS(C)(=O)=O)ccc2O1,inactive
17,O=C1CCOCCN1,inactive
18,C[C@@H]1CCCCO[C@H](CN(C)Cc2ccc3c(c2)OCO3)[C@@H](C)CN([C@H](C)CO)C(=O)c2cc(NS(=O)(=O)c3ccc(Cl)cc3)ccc2O1,inactive
19,O=C(NO)c1ccc(C(=O)N/N=C/c2ccc(B(O)O)cc2)cc1,inactive
